Reference: PubChem BioAssay
Calls of active or inactive are those of the source. Cut-off read from the data, not from the text of the source: active = inhibition above about 25%; inactive = the rest.

Experiment: VP16 transactivation inhibitors, counter-screen for SRC1 inhibitor project, cell-based, luminescence, high throughput (AID 588824)
Conditions: cell-based VP16 transactivation luciferase luminescence; at 3.6 µM; hits give high values
In the case of CC1(c2ccccc2)NC(=O)N(CC(=O)Nc2cc3c(cc2Br)OCCO3)C1=O (stereo not given), the inhibition is reported as -6.44% (inactive). With CC(C)(C)c1cc(C(=O)C[n+]2ccc(C(=O)NCCCO)cc2)cc(C(C)(C)C)c1O the inhibition was -12.9% (inactive). For Cc1ccc(CNc2ncnc3ccc(-c4ccc(CO)o4)cc23)o1, the inhibition was 14.7% (inactive). For COc1ccccc1C(NC(C)=O)c1cc(Cl)c2cccnc2c1O (stereo not given), the inhibition was 26.6% (active). With COc1ccc(Cc2nnc(NC(=O)c3cc(OC)c(OC)c(OC)c3)s2)cc1OC the inhibition was -17.4% (inactive). In the case of COc1cc(-c2cnc3c(NC(C)=O)cc(-c4ccc(N5CCN(C)CC5)cc4)cn23)cc(OC)c1OC, the inhibition is reported as -18.2% (inactive). For Cc1ccc(-c2nc(-c3ccccc3)no2)c(Cl)c1, the inhibition was -16.6% (inactive). For O=C(NCc1ccccc1)c1cc(S(=O)(=O)N2CCCCC2)ccc1N1CCOCC1, the inhibition was 11.3% (inactive). For COc1ccc(CNC(=O)c2ccc(N3CCC4(CC3)CC(c3ccc(Cl)cc3)=NO4)c([N+](=O)[O-])c2)cc1, the inhibition was 28.2% (active). For COc1cc(C(=O)OCC(=O)NC(N)=O)cc(CN2C(=O)c3ccccc3C2=O)c1OC, the inhibition was -8.55% (inactive). In the case of Cc1ccc(S(=O)(=O)N(C)C)cc1NC(=O)COC(=O)CCC1CCCC1, the inhibition is reported as 5.41% (inactive). In the case of Cc1ccc(C(C(=O)NCc2ccccc2)N(Cc2cccs2)C(=O)c2ccc3c(c2)OCCO3)cc1 (stereo not given), the inhibition is reported as -1.97% (inactive). In the case of CCCn1c(=O)c(C(=O)NC(C)c2ccccc2)c(O)c2ccccc21 (stereo not given), the inhibition is reported as -9.6% (inactive). With Cn1ccnc1SCC(=O)NC1(C#N)CCCCC1 the inhibition was -3.8% (inactive). In the case of CSc1sc(C(=O)NC(=O)NCc2cccnc2)c(C)c1-c1ccon1, the inhibition is reported as 1.48% (inactive). For O=C(NC1CCCC1)C1CCN(C(=O)c2cccc(Cl)c2)CC1, the inhibition was -3.66% (inactive). With NC(=O)c1nsc(C(=O)N(c2ccccc2F)C(C(=O)NCc2ccc(F)cc2)c2ccc(O)cc2)c1N (stereo not given) the inhibition was -2.03% (inactive). With CN1CCN(c2ccc(Cl)cc2NC(=O)CC2OC(=O)c3ccccc32)CC1 (stereo not given) the inhibition was -6.69% (inactive). With O=C(CN1CCN(Cc2ccc(Cl)cc2)C1=O)NCCCN1CCOCC1 the inhibition was -10.7% (inactive). For COc1ccc(CCNC(=O)[C@H](CCSC)NC(=O)N2CCn3c2nc2ccccc23)cc1OC, the inhibition was -3.22% (inactive). In the case of COc1ccc(-c2cc(C(=O)NCCCN3CCOCC3)c3ccccc3n2)cc1OC, the inhibition is reported as -2.84% (inactive). With Cc1cccc(C)c1NC(=S)N(CCN(C)C)Cc1cccs1 the inhibition was -2.41% (inactive). In the case of c1ccc(CC2CCN(c3ncnc4sccc34)CC2)cc1, the inhibition is reported as 29.4% (active). In the case of COc1ccc2nc(N3CCN(C(=O)c4ccc5ncsc5c4)CC3)sc2c1, the inhibition is reported as -0.4% (inactive). With CSc1nccc(Oc2cncc(Cl)c2)n1 the inhibition was 5.07% (inactive).
